Shown are actives, neighbours in structure and some others; about 12% of the full set was active somewhere.
Marburg entry inh: blocks Marburg virus binding to or entry into cells; Marburg virus pseudotyped entry inhibition, cell reporter; Potency, µM (titrated, usually from 37.8 µM), inactives show at the highest dose activity change, negative = inhibition, hits mostly inhibitors; 300,000 tested, 1.8% active; AID 540276; calls by dose curve; tested in HEK293 cells; also: potency is read from the fitted curve at half-maximal effect; % is scaled to controls: 0 for no effect and ±100 for the full control effect
Lassa entry inh: blocks Lassa virus binding to or entry into cells | Lassa virus pseudotype entry inhibition, cell reporter | Potency, µM (doses to about 37.9 µM), inactives show at the highest dose activity change, negative = inhibition, usual class: inhibitors | 300,000 tested, 1.2% active | AID 540256; calls by dose curve; tested in HEK293 cells; also: potency is read from the fitted curve at half-maximal effect; % is scaled to controls: 0 for no effect and ±100 for the full control effect; nearly all actives have a fitted effect of over 50% in size
Shiga inhibitor: Shiga toxin inhibition; Vero cells, Shiga toxin protein synthesis inhibition reporter; inhibition, % at 38.7 µM; 290,000 tested, 9.2% active; AID 2315; in the data active = inhibition mostly above about 28%, no sharp cut-off; inactive = mostly below about 43%; also: 0% is about no effect
CHX counter: affects cycloheximide protein synthesis inhibition readout, counter-screen; max response, %; cell reporter, cycloheximide protein synthesis inhibition counterscreen; 300,000 tested, 12% active; in the data active = max response mostly above about 13%, no sharp cut-off; inactive = mostly below about 14%; also: read at 38.3 µM for the half of the compounds with a filed dose; 0% is about no effect
Starred values were filed as active, the others as inactive; ? = inconclusive; · = no result given; + = active, no number; ! = repeats disagree; [ ] = dose if it differs, or a comment.

SMILES	Marburg entry inh	Lassa entry inh	Shiga inhibitor	CHX counter
CN(C)/N=C/c1cc([N+](=O)[O-])ccc1O	?	3%[46.1 µM]	28	-2
CN(C)Cc1c(C(=O)N/N=C/CCc2ccccc2)nnn1-c1nonc1N	0%[46.1 µM]	?	15	8
Cn1c(C(=O)NCc2cccs2)cc2oc3ccccc3c21	0.45µM*	0.5µM*	82*	62*
O=C(/C=C\c1ccco1)NC(=S)Nc1ccccc1O	·	·	64*	34*
Clc1ccccc1OCCCn1ccnc1	·	·	-4	-1
COc1ccc(-c2nnc3n2N=C(c2ccccc2OC)CS3)c(OC)c1	·	·	-10	-2
CCCCOc1ccc(S(=O)(=O)Nc2ccc(-c3ccc(N4CCCCC4)nn3)cc2)cc1	·	7%[46.1 µM]	·	·
C=CCn1c(C)nc2c(sc3nc4c(cc32)COC(C)(C)C4)c1=O	?	-14%[46.1 µM]	50*	43*
O=C(O)c1ccc(NCCC2=CCCCC2)c([N+](=O)[O-])c1	·	·	6	0
CC(C)(C)c1ccc(Cn2cnc(-c3ccc([N+](=O)[O-])cc3)c2)cc1	?	8.9µM*	54*	40*
CCN1C(=O)CC(N2CCN(c3ccc(C(=O)c4ccccc4)cc3)CC2)C1=O (centres undefined)	?	4%	106*	64*
CCOc1ccc2nc3sc(C(=O)N4CCOCC4)c(N)c3cc2c1	?	?	40	8
Cc1ccc(NC(=O)CN(C)C(=O)CCC(=O)c2cccs2)cc1	-21%	-2%	-5	-1
CCOc1ccc(-c2nnc(Nc3ccc(S(N)(=O)=O)cc3)c3ccccc23)cc1	?	-9%[46.1 µM]	·	·
CC[C@H](C)[C@H](NC(=O)CNC(=O)[C@H](CCCNC(=N)N)NC(=O)[C@H](CO)NC(=O)[C@H](C)NC(=O)[C@H](Cc1ccc(O)cc1)NC(=O)[C@H](Cc1c[nH]c2ccccc12)NC(=O)[C@H](C)NC(=O)[C@@H]1CCCN1C(=O)[C@H](CC(N)=O)NC(=O)[C@@H](NC(=O)[C@H](CC(=O)O)NC(=O)[C@@H]1CCCN1C(=O)[C@@H](N)[C@@H](C)O)[C@@H](C)CC)C(=O)N[C@@H](CCCNC(=N)N)C(=O)N1CCC[C@H]1C(=O)N[C@H](C(=O)NCC(=O)N[C@@H](CCCNC(=N)N)C(=O)N[C@@H](Cc1ccccc1)C(N)=O)C(C)C	·	·	-10	-6
Cc1csc(NC(=O)CSc2ncnc3c2cnn3-c2ccccc2Cl)n1	13µM*	?	-10	2
CCOc1ccc(OCCOCCn2c(-c3ccc(Cl)cc3)nc3ccccc3c2=O)cc1	27%[46.1 µM]	0%[46.1 µM]	·	·
COc1ccc(Oc2nc3c(c(=O)n(C)c(=O)n3C)n2Cc2ccccc2Cl)cc1	?	-4%[46.1 µM]	·	·
Cc1cc(C(=O)COc2ccccc2C(N)=O)c(C)n1CC1CCCO1 (centres undefined)	?	-13%	48	26*
COc1ccc(CCC(=O)N2c3ccccc3CC2C)cc1 (centres undefined)	-16%	-1%	88*	35*
Cc1ccc(NC(=O)C2C(=O)N(C)c3ccccc32)cc1 (centres undefined)	-3%	-1%	42	19*
Cc1ccc(C(=O)Nc2ncccc2S(=O)(=O)c2ccccc2)cc1	?	29%[46.1 µM]	66*	12*
O=C(c1ccccc1)n1ccc(-c2cnc(-c3ccccc3)s2)n1	?	?	97*	40*
O=[N+]([O-])c1ccc2c(OCc3nnc(-c4ccccc4Br)o3)ncnc2c1	-15%[46.1 µM]	9%[46.1 µM]	-2	-2
C/C(=N\Nc1ccc([N+](=O)[O-])cc1)c1ccc(O)cc1	-3%[46.1 µM]	1%[46.1 µM]	45*	37*
SMILES	Marburg entry inh	Lassa entry inh	Shiga inhibitor	CHX counter
CCOc1ccccc1N1CC(O)=C(c2nc3ccccc3s2)C1=N	5.8µM*	?	-9	-3
C=CCN1c2ccccc2[C@]23CCC(=O)N(CCc4ccccn4)C2=NC(C(=O)OC)=C(C(=O)OC)[C@H]13	4%[14.2 µM]	·	·	·
CC[n+]1c(/C=C/c2ccc(OC(C)=O)c(OC)c2)ccc2ccccc21	·	·	61*	40*
N/C(CS(=O)(=O)c1ccccn1)=N\OC(=O)c1ccc(Cl)cc1	?	9%	35	26*
CCOc1ccccc1-n1c(SCC(=O)Nc2ccc(CC)cc2)nc2n[nH]c(C)c2c1=N	?	10µM*	-9	-4
COc1ccc(/C=C(\C#N)C(=O)NCCc2ccccc2)cc1OCc1ccccc1	11µM*	?	1	1
Cc1ccc(Nc2nnc(SC(C)C(=O)NCC3CCCO3)s2)cc1 (centres undefined)	-32%	1%	·	·
Nc1ccc(-c2nc3cc([N+](=O)[O-])ccc3o2)cc1	·	·	74*	106*
O=C(c1ccccc1)c1coc2c1C(=O)c1ccccc1C2=O	?	·	94*	33*
O=C(Cc1ccc(Cl)cc1)Nc1ccc(NC(=O)c2ccccc2)cc1	0%	?	14	4
Cc1nc(NC(=O)C2CC3CCCC(C2)C3=O)sc1C (centres undefined)	?	-1%	+	47*
COc1ccc(Cc2nnc(-c3cccc(C)c3)o2)cc1OC	·	·	43*	21*
O=c1ccccn1CCOc1ccc(Cl)cc1	·	·	35*	33*
CC(=O)Nc1cccc(-c2nnc(-c3ccccc3)o2)c1	?	0%	106*	45*
O=C(O)CCC/C=C\C[C@@H]1[C@@H](/C=C/[C@H](O)C2Cc3ccccc3C2)[C@@H](F)C[C@@H]1O	-9%	?	·	·
Cc1ccccc1NC(=O)CSc1nc(N)c2c3c(sc2n1)CSC(C)(C)C3	-43%	?	-4	6
O=C(Nc1ccc(F)cc1)NC1CCCCC1	24%	-14%	79*	37*
CC(/C=N/NC(=O)c1nnn(-c2nonc2N)c1C(C)C)=C\c1ccco1	·	·	5	40*
CN(CCC#N)C(=S)NC(=O)c1ccc(S(=O)(=O)N2CCOCC2)cc1	26%[46.1 µM]	8%	-9	0
COc1ccc2c(c1)c(=O)c(C(=O)c1ccc(C)cc1)cn2Cc1ccccc1F	11µM*	?	·	·
Cc1ccc(C(=O)NC(=S)Nc2ccc3[nH]c(=O)[nH]c3c2)c(C)c1	·	·	-2	-2
O=C(OCCOc1ccccc1)c1n[nH]c2ccccc12	-2%[46.1 µM]	?	55*	47*
CCOc1ccc(CN2CCCC(CO)(Cc3ccc(F)cc3)C2)cc1 (centres undefined)	7.9µM*	-40%[46.1 µM]	-9	-4
CCOc1ccc(C(=O)NCCN2CCOCC2)cc1	12%	30%	-1	4
O=C(Nc1ccn(Cc2ccccc2)n1)c1ccc2c(c1)OCO2	·	·	42*	24*
SMILES	Marburg entry inh	Lassa entry inh	Shiga inhibitor	CHX counter
Oc1cccc(/C=N/N2CCN(c3ccccn3)CC2)c1	?	20%[46.1 µM]	128*	40*
COc1cccc(-c2nc(-c3ccccc3)nc(N3CCN(C)CC3)c2C#N)c1	?	?	17	-2
O=C1c2ccccc2C(=O)N1c1ccc(-c2nc3ccccc3o2)cc1	0%	·	-18	7
COc1ccc2[nH]c(C)c(CCNS(=O)(=O)c3cc(F)ccc3OC)c2c1	?	4%[46.1 µM]	·	·
O=C(Nc1ccccc1)Nc1cccc(NC(=O)Nc2ccccc2)c1F	?	0%	47	18*
COc1ccccc1NC(=O)c1ccc(NC(=O)COC(=O)C2(C)CC2(Cl)Cl)cc1 (centres undefined)	-32%	-18%	17	5
O=C(c1cc(-c2ccc(O)cc2)on1)N1CCCCCC1	-24%[46.1 µM]	?	61*	34*
Cc1ccc(S(=O)(=O)Nc2c(C)cc([N+](=O)[O-])cc2C)cc1	-3%	0%	·	·
CCOc1ccc(Nc2nc(Cc3nnc(SCC(=O)c4ccc(C)c(C)c4)o3)cs2)cc1	?	-25%	35	21*
